Experimental data: PubChem BioAssay (NCI)
The panel holds about 83,000 compounds, 20% with a hit somewhere; the sample as a whole holds those more often.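 Testing used 96-well plates and a 48-hour single-concentration exposure. Example: -40 means 40% of the starting cells died.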 Values without a mark were called inactive. Active and inactive are the calls of the source. How the source made its calls: active means growth percent below 10; inactive means the rest.

Key:
Experiment in all cases: NCI-60 one-dose screen, 48 h (100 = growth as untreated, 0 = no growth, -100 = all killed)
Conditions in all cases: 10 µM unless noted
NCI-H23 lung = test system: NCI-H23 lung
NCI-H322M lung = test system: NCI-H322M lung
HOP-62 NSCLC = test system: HOP-62 NSCLC
NCI-H460 lung = test system: NCI-H460 lung
HOP-92 NSCLC = test system: HOP-92 NSCLC
NCI-H522 lung = test system: NCI-H522 lung
A549/ATCC NSCLC = test system: A549/ATCC NSCLC
786-0 renal = test system: 786-0 renal
COLO 205 colon = test system: COLO 205 colon
DU-145 prostate = test system: DU-145 prostate
K-562 leukemia = test system: K-562 leukemia
MALME-3M melanoma = test system: MALME-3M melanoma
MDA-MB-231 breast = test system: MDA-MB-231 breast
RXF 393 renal = test system: RXF 393 renal
SF-268 CNS = test system: SF-268 CNS
SF-539 CNS = test system: SF-539 CNS
UACC-257 melanoma = test system: UACC-257 melanoma
M14 melanoma = test system: M14 melanoma
HCT-15 colon = test system: HCT-15 colon
SF-295 CNS = test system: SF-295 CNS

Row | Compound | growth (NCI-H23 lung) [%] | growth (NCI-H322M lung) | growth (HOP-62 NSCLC) [%] | growth (NCI-H460 lung) | growth (HOP-92 NSCLC) | growth (NCI-H522 lung) | growth (A549/ATCC NSCLC) | growth (786-0 renal) | growth (COLO 205 colon) | growth (DU-145 prostate) [%] | growth (K-562 leukemia) | growth (MALME-3M melanoma) [%] | growth (MDA-MB-231 breast) | growth (RXF 393 renal) | growth (SF-268 CNS) | growth (SF-539 CNS) | growth (UACC-257 melanoma) | growth (M14 melanoma) | growth (HCT-15 colon) | growth (SF-295 CNS)
1 | Clc1ccc(-c2nnc(COc3ccc(C4=NNC(c5ccco5)C4)cc3)o2)cc1 (stereo unspecified) | 61.5 | 36.6% | 105 | 82.7% | 76.8% | 86.7% | 45.6% | 89.5% | 105% | 94.8 | 80.7% | 109 | 82.7% | 91.7% | 93.9% | 95.6% | 96.1% | 88% | 58.8% | 
2 | CCCCCCCCCCOC(=O)c1ccccc1C(=O)OCCCC | 107 | 108% | 107 | 120% | 91.3% | 91.2% | 111% | 106% | 117% | 114 | 99.9% | 157 |  |  | 109% | 103% | 111% | 100% | 111% | 
3 | COc1ccc(C2c3ccc4ccccc4c3Oc3ncn(CCCn4ccnc4)c(=N)c32)cc1OC (stereo unspecified) | 60.6 | 49.8% | 73.4 | 55.8% | 24.3% | 72.6% | 55.3% | 68.4% | 53.4% | 79 | 15.6% |  | 69.2% | 73.2% | 89.5% | 67.8% | 72.4% | 49.6% | 68.5% | -7.39% (active)
4 | CN(CCc1ccccc1)C(=S)N(C(=O)c1ccc([N+](=O)[O-])cc1)c1ccc(Cl)cc1 | 97.5 | 102% | 102 | 102% | 67% | 100% | 98.2% | 88% | 109% | 73.1 | 40.6% |  | 101% |  | 91.7% | 92.6% | 101% | 94.8% | 83.9% | 110%
5 | N#C/C(=C\c1c(-c2ccccc2)[nH]c2ccccc12)S(=O)(=O)c1ccccc1 | 40.7 | 60% | 39.2 | 16.1% | 53% | 54.9% | 45.5% | 51.3% | 12.8% | 21.2 | 17.5% | 76.5 | 47.2% |  | 53% | -20.1% (active) | 73.8% | 42.8% | 44.1% | 25.7%
6 | CSc1nc2c(c(=O)[nH]1)N=C1c3ccccc3C(=O)C1C(c1ccccc1)N2 (stereo unspecified) | 62 | 69.4% | 45.5 | 12.3% | 59.5% | 82.2% | 51.6% | 46% | 33.5% | 75.4 | 34.8% | 34.8 | 82.6% |  | 47.9% | 25.6% | 74.5% | 29.4% | 36.8% | 
7 | CCOc1ccc2nc(C)cc(Nc3ccc(Br)cc3)c2c1 | 95.8 | 93.9% | 109 | 101% | 105% | 107% | 95.2% | 108% | 95.9% | 110 | 87.6% |  | 109% | 110% | 108% | 103% | 103% | 121% | 82.2% | 110%
8 | COc1ccc(C2NCCc3c2[nH]c2ccccc32)cc1CN1CCN(c2ccc(F)cc2)CC1 (stereo unspecified) | 64.8 | 78.5% | 63.4 | 5.7% (active) | -18.7% (active) | 40.8% | 63.7% | 51% | 47.6% | 78.5 | 17% |  | -32.5% (active) | -9.51% (active) | 76.4% | 58.8% | -39.9% (active) | -30% (active) | 8.26% (active) | -67.2% (active)
9 | Cn1c(C(=O)c2cccc3ccccc23)nc2ccccc21 | 19.4 | -2.65% (active) | 18.6 | 3.61% (active) | 34% | -4.82% (active) | 3.42% (active) | 5.77% (active) | 12.9% | 18.3 | 7.22% (active) |  | 29.1% | 13.5% | 2.01% (active) | -1.45% (active) | -7.56% (active) | -45.9% (active) | 29.4% | 
10 | O=C(c1ccccc1)N(CCc1ccc(Cl)cc1)C(=S)N(C(=O)c1ccccc1)c1ccccc1 | 92.7 | 111% | 118 | 106% | 71% | 105% | 97.3% | 97.6% | 150% | 83.9 | 58.3% |  | 107% |  | 101% | 106% | 102% | 113% | 93.8% | 109%
11 | Nc1nc(N)c2c(n1)NC1(C=C(O)c3ccccc31)C1=C(N2)c2ccccc2C1=O (stereo unspecified) | 104 | 123% | 104 | 105% | 87% | 95.3% | 110% | 104% | 118% | 98.7 | 95.5% | 108 | 107% |  | 104% | 109% | 120% | 105% | 112% | 109%
12 | O=C(c1ccccc1)N(C(=S)NCCc1ccc(Cl)cc1)c1ccc(Cl)cc1 | 74.7 | 75.9% | 91.3 | 80.1% | 76.3% | 92.1% | 82.4% | 57.2% | 61.6% | 29.3 | 4.72% (active) |  | 91.7% |  | 33.2% | 36.9% | 71.2% | 71.2% | 47.6% | 68.3%
13 | O=C(CCN1C(=O)c2ccccc2C1=O)Nc1ccc(Cl)cc1 | 66.4 | 82.2% | 54.8 | 44.1% | 64.3% | 66.3% | 79.2% | 65.8% | 118% | 67.2 | 60.7% |  | 114% |  | 73.6% | 86.5% | 98.2% | 92.7% | 61.7% | 28.4%
14 | CN(O)c1nc(N(C)O)nc(N2CCOCC2)n1 | 66 | 35.1% | 34.5 | 8.62% (active) | 52.4% | 31.4% | 33% | 21% | 3.87% (active) | 38.8 | 9.56% (active) | 48.5 | 56% |  | 29.3% | 38% | 30% | 16% | 22.5% | -30.2% (active)
15 | CN1CCN(c2nc(Nc3ccc(O)cc3)nc3ccccc23)CC1 | 74.8 | 68% | 74.5 | 13.9% | 89.6% | 37.5% | 42.5% | 64.2% | 44.1% | 63 | 42% | 61.8 | 66.2% | 77.3% | 52.5% | 47.2% | 59.2% | 50.3% | 32.5% | 
16 | COc1ccc(-n2c(C(O)c3ccccc3)nn(CN3CCOCC3)c2=S)cc1 (stereo unspecified) | 99.4 | 104% | 101 | 111% | 82.6% | 89.9% | 103% | 106% | 112% | 109 | 110% | 104 | 97.6% |  | 103% | 102% | 105% | 95.2% | 113% | 79.7%
